Source: PubChem BioAssay (NCI)
About 83,000 compounds went through this panel and 20% of them were active in at least one assay; those are over-represented in the sample as a whole.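 Compound tested at a single concentration for 48 hours in 96-well plates; a percent growth value below 10 was scored as active.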 A number with no mark means an inactive call. Calls of active or inactive are those of the source.

The compounds below were run on OVCAR-4 ovarian (assay: NCI-60 one-dose screen, 48 h (100 = growth as untreated, 0 = no growth, -100 = all killed)). Conditions: 10 µM unless noted.

| Structure (SMILES) | growth |
| --- | --- |
| Cc1ccc(S(=O)(=O)c2nc(S(=O)(=O)c3ccc(C)cc3)c(N3CCC(O)CC3)s2)cc1 | 65% |
| Cc1sc2c(c1C)C(c1ccc(Cl)cc1)=N[C@@H](CC(=O)NCCCCCNC(=O)COc1ccc(C3CCC(=O)NC3=O)cc1)c1nnc(C)n1-2 (stereo partly specified) | 22.8% |
| COc1ccc2c(c1)C(=N/N=C(\C)c1ccc(OC)c(S(N)(=O)=O)c1)C(=O)N2 | 96.6% |
| COc1cc2oc(-c3cccc(C(=O)Nc4ccc(Cl)cc4)c3)cc(=O)c2c(OCCNC(=O)[C@H](CCC(=O)OC(C)(C)C)NC(=O)OC(C)(C)C)c1OC | 93% |
| COc1ccc(-c2nc3cc(C)ccc3n2CC(=O)N=Nc2c(O)[nH]c3ccc(Cl)cc23)cc1 | -25.4% (active) |
| C=CC[N+](C)(C)CCn1c2ccccc2c2nc3cc(C)c(C)cc3nc21 | 95% |
| O=C(c1ccc(OCCN2CCOCC2)cc1)C1[C@H](c2ccc(Cl)cc2)[C@@H](c2ccccc2)NC12C(=O)Nc1ccc(Br)cc12 (stereo partly specified) | 50.3% |
| N#Cc1c(-c2ccc(Br)cc2)nc2n[nH]c(-c3ccc(Br)cc3)c2c1-c1ccc(F)cc1 | 96.4% |
| Cc1ccccc1[C@H]1C(C(=O)c2ccc(Cl)cc2)C2(N[C@@H]1c1ccccc1)C(=O)Nc1ccc(Cl)cc12 (stereo partly specified) | 11.2% |
| COc1cc(C2CC(c3cc(OC)c(OC)c(OC)c3)=NN2C(C)=O)ccc1OCc1ccccc1 (stereo unspecified) | 22.3% |
| Cc1cccc(NC(=O)[C@]23CCC(C)(C)CC2C2=CCC4[C@@]5(C)C[C@@H](O)[C@H](O)[C@@](C)(CO)C5CC[C@@]4(C)[C@]2(C)CC3)c1 (stereo partly specified) | 23.5% |
